According to PubChem BioAssay (EPA / NIEHS):
Activity calls are given as the source filed them. How the source made its calls: active means hit-call score of the fitted dose curve at least 0.9, where 1 is the maximum; inactive means score below 0.9.

Columns and labels:
[1] = APR_HepG2_NuclearSize_72hr: Apredica 72-hour HepG2 Assay for Nuclear Size (AID 2282925); conditions: high-content imaging, actives raise or lower the signal
How it was run: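 Nuclear size was read by high-content imaging of Hoechst 33342 stain after formaldehyde fixation. Compounds ran 72 h on HepG2 at 0.39 to 200 uM, with final DMSO 0.5% v/v. Curves fitted both directions relative to DMSO control.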

[2] = ATG_CRE_CIS: Attagene CIS-FACTORIAL HepG2 Assay for human cAMP Responsive Element (CRE) binding protein 3 (AID 2282926); conditions: HepG2 CRE cis-reporter, Attagene multiplexed mRNA; actives raise or lower the signal
How it was run: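 Cells carrying cis-regulated reporter constructs respond through their own endogenous factors. After 24 h treatment, RNA is reverse-transcribed, amplified, labelled and sized by capillary electrophoresis; up- and down-regulation are both scored against vehicle.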

[3] = target: CCAAT/enhancer-binding protein beta (Homo sapiens) (UniProt P17676); test: ATG_C_EBP_CIS: Attagene CIS-FACTORIAL HepG2 Assay for human CCAAT/Enhancer Binding Protein (C/EBP) beta (AID 2282927); conditions: HepG2 Attagene cis-factorial transcription factor reporter; actives raise or lower the signal
Chain of CCAAT/enhancer-binding protein beta (Homo sapiens) (P17676 whole entry, looked up, the tested form may be a part): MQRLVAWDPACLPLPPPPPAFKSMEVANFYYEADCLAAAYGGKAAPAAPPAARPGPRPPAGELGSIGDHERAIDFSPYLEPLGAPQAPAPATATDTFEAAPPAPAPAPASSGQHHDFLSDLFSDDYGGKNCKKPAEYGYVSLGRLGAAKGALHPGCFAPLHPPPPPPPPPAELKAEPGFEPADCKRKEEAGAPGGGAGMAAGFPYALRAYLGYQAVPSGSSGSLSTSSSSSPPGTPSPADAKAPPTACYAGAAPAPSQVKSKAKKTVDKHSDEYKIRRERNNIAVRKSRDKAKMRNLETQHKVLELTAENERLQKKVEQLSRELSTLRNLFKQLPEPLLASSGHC
How it was run: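 Endogenous C/EBPb-driven reporter transcripts measured in transfected human HepG2 cells at 24 h via RT-PCR and capillary electrophoresis of labelled fragments. Activity fitted in both directions relative to DMSO baseline.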

[4] = ATG_CMV_CIS: Attagene CIS-FACTORIAL HepG2 Assay for human CMV (Internal Marker) (AID 2282928); conditions: HepG2 CMV promoter reporter, transcription factor profiling; actives raise or lower the signal;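 further: endpoint acts as a background internal control marker rather than a target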
How it was run: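 Bidirectional fits against DMSO are applied to reporter mRNA, read by RT-PCR with capillary electrophoresis, from HepG2 cells exposed 24 h. The endpoint serves as an internal CMV background marker within the cis-factorial reporter panel.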

[5] = ATG_DR4_LXR_CIS: Attagene CIS-FACTORIAL HepG2 Assay for human Liver X Receptor (LXR), DR4 submotif (AID 2282929); conditions: HepG2 Attagene DR4 cis-reporter, mRNA transcription; actives raise or lower the signal
How it was run: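 Endogenous factor activity at a DR4 cis-element is read as reporter mRNA in transiently transfected HepG2 cells. Exposure lasts 24 h; transcripts are amplified, fluorescently labelled and sized by capillary electrophoresis, with DMSO as baseline.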

[6] = target: Aryl hydrocarbon receptor (Homo sapiens) (UniProt P35869); test: ATG_Ahr_CIS: Attagene CIS-FACTORIAL HepG2 Assay for human Aryl Hydrocarbon Receptor (Ahr) (AID 2282930); conditions: HepG2 AhR cis-factorial reporter transcription; actives raise or lower the signal
Chain of Aryl hydrocarbon receptor (Homo sapiens) (P35869 whole entry, looked up): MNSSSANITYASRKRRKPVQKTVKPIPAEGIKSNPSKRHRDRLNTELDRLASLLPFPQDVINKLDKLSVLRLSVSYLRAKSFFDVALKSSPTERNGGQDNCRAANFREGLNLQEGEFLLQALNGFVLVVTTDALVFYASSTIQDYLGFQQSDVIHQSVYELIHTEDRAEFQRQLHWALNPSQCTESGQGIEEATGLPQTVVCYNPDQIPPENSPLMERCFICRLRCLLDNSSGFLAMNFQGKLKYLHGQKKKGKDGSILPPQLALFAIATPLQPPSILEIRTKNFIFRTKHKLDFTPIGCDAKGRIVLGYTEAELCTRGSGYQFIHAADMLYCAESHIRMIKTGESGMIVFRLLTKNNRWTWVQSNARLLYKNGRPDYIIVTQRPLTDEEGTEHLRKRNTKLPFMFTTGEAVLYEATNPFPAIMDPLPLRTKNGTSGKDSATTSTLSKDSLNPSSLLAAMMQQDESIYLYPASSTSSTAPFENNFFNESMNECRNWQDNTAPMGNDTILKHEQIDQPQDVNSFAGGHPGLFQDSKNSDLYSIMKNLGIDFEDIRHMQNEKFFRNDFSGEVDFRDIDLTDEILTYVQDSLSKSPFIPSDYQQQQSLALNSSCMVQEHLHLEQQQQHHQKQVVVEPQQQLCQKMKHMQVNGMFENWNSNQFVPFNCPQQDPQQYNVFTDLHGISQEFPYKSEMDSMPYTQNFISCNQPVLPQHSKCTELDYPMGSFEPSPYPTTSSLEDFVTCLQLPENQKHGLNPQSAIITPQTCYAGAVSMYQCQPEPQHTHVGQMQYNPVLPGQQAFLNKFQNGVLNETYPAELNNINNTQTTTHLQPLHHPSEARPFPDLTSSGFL
How it was run: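 Reporter mRNA levels, quantified by RT-PCR and fluorescent capillary electrophoresis, reflect endogenous AhR transcriptional activity in HepG2 cells carrying transfected cis-promoter reporter constructs. Readout at 24 h post-dose; gain or loss fitted against DMSO baseline.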

[7] = ATG_AP_1_CIS: Attagene CIS-FACTORIAL HepG2 Assay for human Activator Protein 1 (AP-1) (AID 2282931); conditions: HepG2 Attagene cis-factorial AP-1 reporter mRNA; actives raise or lower the signal
How it was run: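 Fluorescence of labelled PCR fragments separated by capillary electrophoresis gives reporter mRNA levels. HepG2 with transfected cis-regulated reporter units, 24 h exposure; DMSO serves as baseline for bidirectional curve fits.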

[8] = target: Transcription factor E2F1 (Homo sapiens) (UniProt Q01094); test: ATG_E2F_CIS: Attagene CIS-FACTORIAL HepG2 Assay for human E2F Transcription Factor 1 (AID 2282935); conditions: HepG2 Attagene cis-reporter, E2F reporter RNA transcripts; actives raise or lower the signal
Chain of Transcription factor E2F1 (Homo sapiens) (Q01094 whole entry, looked up): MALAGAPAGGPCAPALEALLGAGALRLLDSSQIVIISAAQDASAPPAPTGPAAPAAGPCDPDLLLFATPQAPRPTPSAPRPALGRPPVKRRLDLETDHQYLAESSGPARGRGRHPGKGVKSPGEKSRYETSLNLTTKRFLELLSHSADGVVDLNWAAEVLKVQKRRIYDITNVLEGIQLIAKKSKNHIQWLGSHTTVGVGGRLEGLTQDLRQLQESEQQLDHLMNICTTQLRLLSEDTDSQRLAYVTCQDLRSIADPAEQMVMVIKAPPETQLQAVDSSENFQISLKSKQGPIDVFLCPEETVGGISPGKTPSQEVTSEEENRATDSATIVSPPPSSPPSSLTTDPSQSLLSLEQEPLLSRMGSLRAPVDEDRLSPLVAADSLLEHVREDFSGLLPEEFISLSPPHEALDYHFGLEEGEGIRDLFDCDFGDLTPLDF
How it was run: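 Gain or loss of reporter transcript, fitted against DMSO, reflects E2F1-driven transcription. Transiently transfected HepG2 dosed 24 h before RNA isolation. Quantified by fluorescent RT-PCR products separated by capillary electrophoresis.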

[9] = ATG_E_Box_CIS: Attagene CIS-FACTORIAL HepG2 Assay for human Enhancer Box (E-box) (AID 2282936); conditions: HepG2 E-box cis-reporter transcription, actives raise or lower the signal
How it was run: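 E-box-driven reporter transcripts measured in transiently transfected HepG2 after 24 h exposure: RNA reverse-transcribed, PCR-amplified, fluorescently labelled, digested and resolved by capillary electrophoresis. Gain or loss relative to DMSO.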

[10] = ATG_M_61_CIS: Attagene CIS-FACTORIAL HepG2 Assay for M61 Transcription Factor (Internal Marker) (AID 2282937); conditions: HepG2 Attagene CIS-FACTORIAL M61 internal marker reporter; actives raise or lower the signal
How it was run: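 This endpoint serves as an internal background control within a multiplexed HepG2 cis-reporter panel. Cells are exposed for 24 h; reporter mRNA is amplified, fluorescently labelled and sized by capillary electrophoresis, with DMSO as negative control.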

[11] = ATG_EGR_CIS: Attagene CIS-FACTORIAL HepG2 Assay for human Early Growth Response 1 (EGR1) (AID 2282938); conditions: HepG2 Attagene CIS-FACTORIAL EGR reporter mRNA; actives raise or lower the signal
How it was run: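 HepG2, transient MRTU transfection (cis promoters), 24 h compound. RNA → RT (oligo-dT) → PCR → 6-FAM labelling → HpaI cut → CE fluorescence. Bidirectional fit, DMSO baseline.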

[12] = ATG_M_19_CIS: Attagene CIS-FACTORIAL HepG2 Assay for M19 Transcription Factor (Internal Marker) (AID 2282939); conditions: HepG2 Attagene CIS-FACTORIAL M19 internal marker reporter; actives raise or lower the signal
How it was run: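 Transfect HepG2 with MRTU reporter library → dose chemical, 24 h → isolate total RNA, reverse-transcribe with oligo(dT) → PCR, 6-FAM label, HpaI cut (2 h, 37 C) → capillary electrophoresis. Bidirectional fit vs DMSO.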

[13] = ATG_ERE_CIS: Attagene CIS-FACTORIAL HepG2 Assay for Estrogen Response Element (ERE) (AID 2282940); conditions: HepG2 ERE cis-reporter, Attagene RNA transcript; actives raise or lower the signal
How it was run: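 Transient MRTU transfection of human HepG2; cis-element promoters; 24 h dosing; total RNA → RT (oligo dT) → PCR → 6-FAM primer extension → HpaI digest → CE fluorescence. Bidirectional fit, DMSO baseline.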

[14] = ATG_Ets_CIS: Attagene CIS-FACTORIAL HepG2 Assay for human Erythroblast Transformation Specific (ETS) (AID 2282941); conditions: HepG2 ETS cis-reporter transcription, actives raise or lower the signal
How it was run: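 Endogenous transcription factor activity read as reporter mRNA via RT-PCR and capillary electrophoresis, with gain or loss fitted bidirectionally against DMSO. Human HepG2 liver cells, transiently transfected CIS reporter constructs, 24 h exposure.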

[15] = target: Hepatocyte nuclear factor 3-beta (Homo sapiens) (UniProt Q9Y261); test: ATG_FoxA2_CIS: Attagene CIS-FACTORIAL HepG2 Assay for human Forkhead box A2 (FOXA2) (AID 2282942); conditions: HepG2 cis-reporter transcription factor activity, 24 h; actives raise or lower the signal
Chain of Hepatocyte nuclear factor 3-beta (Homo sapiens) (Q9Y261 whole entry, looked up): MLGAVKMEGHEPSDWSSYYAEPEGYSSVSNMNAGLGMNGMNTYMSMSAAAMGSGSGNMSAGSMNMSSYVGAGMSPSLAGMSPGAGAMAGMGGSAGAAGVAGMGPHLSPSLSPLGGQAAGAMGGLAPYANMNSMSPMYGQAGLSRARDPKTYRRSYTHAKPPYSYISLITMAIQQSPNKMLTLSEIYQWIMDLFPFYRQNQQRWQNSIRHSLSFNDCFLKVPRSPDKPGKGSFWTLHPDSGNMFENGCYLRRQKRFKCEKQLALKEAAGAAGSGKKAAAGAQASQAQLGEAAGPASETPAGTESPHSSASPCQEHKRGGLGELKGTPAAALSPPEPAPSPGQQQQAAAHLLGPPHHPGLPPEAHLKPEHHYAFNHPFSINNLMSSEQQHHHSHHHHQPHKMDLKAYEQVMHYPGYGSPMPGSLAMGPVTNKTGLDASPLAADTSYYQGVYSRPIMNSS
How it was run: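 Cells: HepG2, transient multiplex reporter transfection. Exposure 24 h. Detection: reporter-specific RT-PCR, fluorescent labelling, restriction digest, capillary electrophoresis. Analysis: bidirectional curve fit, DMSO as negative control.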

[16] = ATG_FoxO_CIS: Attagene CIS-FACTORIAL HepG2 Assay for human Forkhead box O (FoxO) (AID 2282943); conditions: HepG2 Attagene cis-reporter, FoxO element, mRNA; actives raise or lower the signal
How it was run: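 Endogenous transcription factor activity read from multiplexed cis-promoter reporter transcripts in transiently transfected HepG2, 24 h after dosing. Reporter RNA measured via RT-PCR plus capillary electrophoresis of FAM-labeled products; gain or loss relative to DMSO.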

[17] = ATG_GATA_CIS: Attagene CIS-FACTORIAL HepG2 Assay for human GATA Binding Protein (AID 2282944); conditions: HepG2 GATA cis-element reporter, Attagene multiplex mRNA; actives raise or lower the signal
How it was run: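 Transient MRTU transfection, HepG2, 24 h compound exposure. Total RNA → oligo(dT) RT → PCR → 6-FAM primer extension → HpaI cut → CE. Bidirectional fit vs DMSO.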

[18] = ATG_BRE_CIS: Attagene CIS-FACTORIAL HepG2 Assay for human Bone Morphogenetic Protein (BMP) Response Element (BRE) (AID 2282933); conditions: HepG2 BMP response element reporter, Attagene transcription factor profiling; actives raise or lower the signal
How it was run: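 Transient MRTU transfection of human HepG2 liver cells; 24 h compound treatment; total RNA isolated, reverse-transcribed, PCR-amplified, 6-FAM labelled, HpaI-cut, capillary electrophoresis. DMSO = negative control/baseline, bidirectional fit.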

[19] = target: Retinoic acid receptor alpha (Homo sapiens) (UniProt P10276); test: ATG_DR5_RAR_CIS: Attagene CIS-FACTORIAL HepG2 Assay for human Retinoic Acid Receptor Alpha (RARE), DR5 submotif (AID 2282934); conditions: HepG2 Attagene cis-factorial RARE DR5 reporter, mRNA; actives raise or lower the signal;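 on AC50: reporter responds to endogenous RAR alpha beta and gamma in HepG2 not RARA alone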
Chain of Retinoic acid receptor alpha (Homo sapiens) (P10276 whole entry, looked up): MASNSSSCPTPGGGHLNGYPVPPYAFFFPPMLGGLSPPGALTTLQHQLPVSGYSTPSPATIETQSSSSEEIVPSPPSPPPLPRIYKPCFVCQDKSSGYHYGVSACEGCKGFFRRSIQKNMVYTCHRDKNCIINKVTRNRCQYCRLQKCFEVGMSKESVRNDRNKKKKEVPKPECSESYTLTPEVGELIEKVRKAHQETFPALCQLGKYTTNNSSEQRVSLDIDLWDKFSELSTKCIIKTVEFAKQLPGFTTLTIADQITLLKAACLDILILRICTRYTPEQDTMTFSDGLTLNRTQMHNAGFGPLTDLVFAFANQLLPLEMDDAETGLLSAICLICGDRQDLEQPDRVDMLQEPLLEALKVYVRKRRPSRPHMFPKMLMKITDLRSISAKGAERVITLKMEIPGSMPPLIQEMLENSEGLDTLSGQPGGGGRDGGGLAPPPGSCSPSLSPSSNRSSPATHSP
How it was run: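 Reporter transcripts from a DR5-regulated unit, measured via RT-PCR plus capillary electrophoresis, reflect endogenous RAR activity in transiently transfected human HepG2 liver cells. Exposure lasted 24 h; gain or loss of signal scored against DMSO.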

[20] = ATG_AP_2_CIS: Attagene CIS-FACTORIAL HepG2 Assay for human Activator Protein 2 (AP-2) (AID 2282932); conditions: HepG2 AP-2 cis-reporter, Attagene transcription factor profiling; actives raise or lower the signal
How it was run: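 Endogenous transcription factor activity is reported through transfected multiplex reporter constructs in HepG2, after 24 h of compound exposure. Transcripts were quantified by RT-PCR and capillary electrophoresis of fluorescent fragments. Bidirectional fit against DMSO.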

Measured: AC50

COc1cc(-c2nc(NC(=O)c3cc4cc(C)cc(C)c4n3CC(=O)O)sc2CCC2CCCCC2)c(OC)cc1Cl
inactive: [1] | [5] | [8] | [10] | [12] | [13] | [15] | [16] | [17]
active: [2] 36 µM | [3] 4.79 µM | [4] 3.3 µM | [6] 10.4 µM | [7] 3.59 µM | [9] 25.6 µM | [11] 9.13 µM | [14] 32.2 µM

CC(=O)OC/C=C(\C)CCC=C(C)C
inactive: [1] | [2] | [3] | [4] | [5] | [6] | [18] | [19] | [8] | [9] | [10] | [11] | [12] | [13] | [14] | [15] | [16] | [17]

O=C(O)CCCCC(=O)O
active: [6] 72.5 µM
inactive: [1] | [2] | [3] | [4] | [5] | [8] | [9] | [10] | [11] | [12] | [13] | [14] | [15] | [16] | [17]

CCCCCCCCCCCCCO
inactive: [1] | [3] | [5] | [20] | [8] | [10] | [11] | [12] | [13] | [14] | [15] | [16] | [17]
active: [2] 10.3 µM | [4] 59.4 µM | [7] 34.3 µM | [19] 11.7 µM | [9] 21.8 µM

Cc1nc(-c2ccc3c(c2)CCN(CCC2CCC(NC(=O)/C=C/c4ccc(F)cc4)CC2)CC3)no1 (stereo not drawn)
inactive: [1] | [2] | [3] | [4] | [5] | [6] | [20] | [18] | [8] | [9] | [10] | [11] | [12] | [13] | [14] | [15] | [16] | [17]

O=c1c(O)c(-c2ccc(O)c(O)c2)oc2cc(O)cc(O)c12
active: [4] 26.5 µM | [7] 100 µM | [13] 25.8 µM
inactive: [1] | [2] | [3] | [5] | [20] | [19] | [8] | [9] | [10] | [11] | [12] | [14] | [15] | [16] | [17]

CC1=C(/C=C/C(C)=C/C=C/C(C)=C/CO)C(C)(C)CCC1
inactive: [1] | [2] | [3] | [18] | [8] | [9] | [10] | [14] | [15]
active: [4] 193 µM | [5] 65.6 µM | [6] 104 µM | [20] 164 µM | [19] 0.104 µM | [11] 80.7 µM | [12] 172 µM | [13] 4.13 µM | [16] 167 µM | [17] 166 µM

CC(=O)Oc1ccccc1C(=O)O
inactive: [1] | [2] | [3] | [4] | [5] | [20] | [18] | [19] | [8] | [9] | [10] | [11] | [12] | [13] | [14] | [15] | [16] | [17]
active: [7] 61.1 µM
